Assay results published in PubChem BioAssay AID1619 (SRMLSC, 2009).
Hit rate of the full screen: of about 220,000 compounds, about 830 (0.38%) were called active.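 Rule for the calls: active = compound inhibiting the enzyme by more than half at any dose during confirmatory dose-response retesting; inconclusive = strong single-dose inhibitors picked by rank but not retested; inactive = the rest.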 Not all results are given here. Entries with a potency or affinity are not part of this list.

biological target: Leucine aminopeptidase (Plasmodium falciparum (isolate 3D7)) (UniProt Q8IL11); test: P. falciparum M17LAP inhibitors, primary screen, biochemical, fluorogenic H-Leu-NHMec substrate, 1536-well (AID 1619); conditions: recombinant M17LAP, H-Leu-NHMec fluorogenic kinetic assay; at 30 µM; hits give high values;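 note: plate controls were full reaction with DMSO carrier for no effect and no enzyme background for full effect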
Sequence (Q8IL11 whole entry, looked up): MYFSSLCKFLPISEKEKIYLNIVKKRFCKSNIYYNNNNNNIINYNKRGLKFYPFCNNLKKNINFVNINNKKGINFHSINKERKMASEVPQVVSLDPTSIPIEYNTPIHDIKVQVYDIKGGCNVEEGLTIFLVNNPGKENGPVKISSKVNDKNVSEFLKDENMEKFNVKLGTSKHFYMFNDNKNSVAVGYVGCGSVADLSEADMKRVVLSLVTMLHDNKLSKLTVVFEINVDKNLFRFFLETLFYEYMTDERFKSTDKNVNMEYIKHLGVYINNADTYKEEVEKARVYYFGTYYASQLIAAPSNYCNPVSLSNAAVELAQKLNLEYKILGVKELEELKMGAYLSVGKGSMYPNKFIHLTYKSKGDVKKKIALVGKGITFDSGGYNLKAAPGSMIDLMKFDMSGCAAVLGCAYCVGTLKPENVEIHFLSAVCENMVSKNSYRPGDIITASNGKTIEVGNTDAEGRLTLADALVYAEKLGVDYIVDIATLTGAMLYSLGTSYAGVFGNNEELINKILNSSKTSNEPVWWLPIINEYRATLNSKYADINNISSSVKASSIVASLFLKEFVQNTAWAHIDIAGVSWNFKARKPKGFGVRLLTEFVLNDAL

inhibition, inactive:
O=C(NNC(=O)C1CC2CCC1C2)c1ccccc1 (centres undefined) 17.8%, O=C(NNC(=S)NC1CCCCC1)c1sc2ccccc2c1Cl 13.2%, CC(C)(C)c1ccc(/C=C2\Oc3cc(OC(=O)N4CCOCC4)ccc3C2=O)cc1 -5.21%, CCCC(C)NS(=O)(=O)c1ccc(OC)c(C)c1 (centres undefined) 1.13%, Cn1c(-c2ccc3ccccc3n2)nc2cnccc21 9.33%, CCCNC(=O)C(=O)NCc1ccccn1 -4.32%, Cc1cc(NC(=O)CN2C(=O)NC3(CCCCC3)C2=O)no1 -14.1%, O=C(CN1C(=O)NC2(CCCCC2)C1=O)Nc1ccccc1Cl 30.3%, Cc1cc(NC(=O)CN2C(=O)NC3(CCCCCC3)C2=O)no1 -1.33%, Cc1ccc(NC(=O)CN2C(=O)NC3(CCC(C)CC3)C2=O)c(Cl)c1 (centres undefined) 21%, COc1ccccc1NC(=O)CN1C(=O)NC2(CCCCCCC2)C1=O -0.01%, Cc1ccc(NC(=O)NC(=O)CN2C(=O)NC3(CCCCCCC3)C2=O)c(C)c1 3.61%, CCCNC(=O)c1cccc(NC(=O)C(C)C)c1 -3.07%, O=C(NC1CCCc2ccccc21)c1cccc(S(=O)(=O)N2CCOCC2)c1 (centres undefined) 2.84%, Cc1ccc(OCC(=O)Nc2sc3c(c2C#N)CCC3)cc1 4.24%, CCc1onc(C)c1C(=O)Nc1cc(C)ccc1OC 7.34%, COc1ccc2c(c1)SCC/C2=C\CN1C(=O)CCC1=O -6.21%, Cn1c(NCCc2ccccc2)cc(=O)n(C)c1=O 1.23%, Cc1ccc(NC(=O)CSc2nnc(N)s2)c([N+](=O)[O-])c1 26.8%, CCN(CC)S(=O)(=O)c1cccc(NC(=O)CSc2nnc(N)s2)c1 2.68%, COc1ccc(NC(=O)CSc2nnc(N)s2)c([N+](=O)[O-])c1 8.5%, CCN(CC)C(=O)CSc1nc2ccc(NC(=O)CSc3nnc(N)s3)cc2s1 19.7%, COc1ccc(NC(=O)CSc2n[nH]c(N)n2)c([N+](=O)[O-])c1 56.1%, CCc1nc(SCC(=O)Nc2ccc(OC)cc2[N+](=O)[O-])n[nH]1 11.8%, CCCCOC(=O)C(C#N)c1nc2ccccc2nc1N1CCN(Cc2ccc3c(c2)OCO3)CC1 (centres undefined) -4.21%, C/C(=N\NC(=O)c1ccc(CN2CCOCC2)cc1)c1ccc(NC(=O)c2ccccc2)cc1 4.99%, COc1ccc(C2CC(c3ccccc3)=NN2C(=O)COC(=O)CNC(=O)c2ccccc2)cc1 (centres undefined) -5.9%, CCCCC(CC)C(=O)Nc1ccccc1C#N (centres undefined) 2.15%, CCOC(=O)C1CCCCN1Cc1cn[nH]c1-c1ccc(F)cc1F (centres undefined) 0.93%, CCOC(=O)NC1(Nc2cccc(Cl)c2)Oc2ccccc2O1 13.3%, Cc1[nH]n(-c2ccccc2)c(=O)c1-c1ccc(Cl)cc1 14.5%, Cc1[nH]n(C(C)(C)C)c(=O)c1Sc1ccc(Cl)cc1 -0.55%, O=C(CC1Oc2ccccc2NC1=O)NCc1ccccc1 (centres undefined) 2.31%, CC(=O)NCCc1nc2ccccc2n1CCOc1ccccc1C -3.06%, COCc1cc(=O)n2[nH]c(-c3cccc(Br)c3)cc2n1 6.67%, O=C(O)c1cccc(NC(=S)N/N=C/c2cccc(O)c2)c1 56.3%, COc1ccc(/C=N/NC(=S)Nc2cccc(C(=O)O)c2)cc1OC 38.7%, O=C(O)c1cccc(NC(=S)N/N=C/c2ccccn2)c1 26.1%, COc1cc(/C=N/NC(=S)Nc2cccc(C(=O)O)c2)ccc1O 56.1%, COc1cc(/C=N/NC(=S)Nc2cccc(C(=O)O)c2)cc(OC)c1OC 41%, Cc1cccc(NC(=S)N/N=C/c2c[nH]c3ccccc23)c1 7.36%, CCCCCCCCC(=O)N/N=C(\C)c1ccc(O)cc1O 0.48%, Cc1ccccc1OCCn1cc(/C(N)=N/O)c2ccccc21 3.74%, CCO[C@@H]1OC(C(=O)N2CCOCC2)=C[C@H](c2coc3ccccc3c2=O)[C@H]1CCCO -0.63%, CC(=O)c1ccc(NC(=O)c2ccc(S(=O)(=O)c3ccccc3)cc2)cc1 -3.53%, O=C(CC(Nc1ccc(F)cc1)c1ccccc1)c1ccccc1 (centres undefined) -9.06%, O=C(CN(Cc1ccccc1)C(=O)c1ccco1)NCc1ccc(F)cc1 4.59%, O=C(CSc1ccc(Cl)cc1)Nc1cccc(-c2nnc(-c3ccco3)o2)c1 6.07%, O=C(CSc1nc(-c2ccc(Cl)cc2)[nH]c(=O)n1)Nc1cccc(Cl)c1 -10.8%, COCc1cc(C)nc(SCC(=O)Nc2cccc(C)c2C)c1C#N 6.16%, O=C(CSc1nc(O)cc(=O)[nH]1)N1c2ccccc2Sc2ccccc21 39.5%, Cc1cccc(NC(=O)CSc2nnc(-c3ccccc3)n2N)c1C 1.89%, N#Cc1c(-c2ccccc2)nc(-c2ccccc2)[nH]c1=O 5.14%, N#Cc1c(N)nc(-c2ccccc2)nc1-c1ccccc1 -4.62%, Cc1nc(SCC(=O)N2c3ccccc3Sc3ccccc32)n[nH]1 17.3%, O=C(CCn1c(=O)oc2ccccc21)NC1=NCCS1 4.21%, C(=C\c1ccccc1)/C=N/N1CCN(Cc2ccccc2)CC1 3.39%, O=c1c2sccc2nc(SCc2cc(=O)n3ccccc3n2)n1Cc1ccccn1 18%, O=C(CSc1ccc(Cl)cc1)Nn1cnnc1 8.97%, N#CCCN1CCN(S(=O)(=O)c2ccc(S(=O)(=O)NC3CCCC3)cc2)CC1 5.82%, O=C(Cn1nc2n(c1=O)-c1ccccc1SC2)N/N=C/c1cccnc1 3.98%, COc1ccc(CN2C(=O)c3ccccc3C2=O)cc1C(=O)OC(C)C(=O)NC(N)=O (centres undefined) -1.41%, CC(SC(=S)N1CCCC1)C(=O)O (centres undefined) -0.65%, O=C(OCCN1CCOCC1)C(c1ccccc1)c1ccccc1 -9.47%, FC(F)(F)c1nnc2ccc(NCn3nnc4ccccc43)nn12 22.6%, O=C(c1cnc2n(c1=O)CCS2)N(C1CCCCC1)C1CCCCC1 11.3%, CC(C)C(C)(C#N)NC(=O)CSc1nc2scc(-c3ccc(F)cc3)c2c(=O)n1Cc1ccccc1 (centres undefined) 11.3%, COc1cccc(F)c1C(C[N+](=O)[O-])c1c(N)n(C)c(=O)n(C)c1=O (centres undefined) 2.97%, N#CCOc1nc(N2CCCC2)nc(N2CCCC2)n1 1.35%, Cc1cc(OCC(=O)c2ccc(F)cc2)ccc1N1C(=O)CCC1=O -4.66%, O=C(/C=C/c1ccco1)Nc1cccnc1Cl 5.61%, O=C(/C=C/c1ccco1)Nc1ccccc1C(=O)O 27.5%, CCN(CC)S(=O)(=O)c1cccc(C(=O)N/N=C/c2ccccc2OCC(=O)O)c1 13.9%, COc1ccccc1NS(=O)(=O)c1cccc(C(=O)N/N=C/c2ccccc2OCC(=O)O)c1 16.5%, COCCOC(=O)c1c(C)oc2ccc(NS(=O)(=O)c3ccc(C)cc3)cc12 2.98%, O=C(O)c1cc(S(=O)(=O)Nc2ccc3oc(=O)sc3c2)ccc1O 51.1%, COc1ccc(S(=O)(=O)Nc2ccc3oc(C)c(C(=O)O)c3c2)cc1 6.21%, COCCOC(=O)c1c(C)oc2ccc(NS(=O)(=O)c3ccc(C(=O)O)cc3)cc12 32.9%, Cc1cc(C(=O)CN2C(=O)C(=O)N(Cc3ccccc3)C2=O)c(C)n1-c1ccc2c(c1)OCCO2 -11.2%, CC(C)c1nc(SCC(=O)Nc2c[nH]c(=O)[nH]c2=O)c2cnn(-c3ccccc3)c2n1 -6%, CC(=O)OCC(=O)Nc1ccccc1OC(F)F -2.65%, Cc1ccc(CNC(=O)C2CCCN(c3nc4ccsc4c(=O)s3)C2)cc1 (centres undefined) -6.15%, C#CCOCCOCCOCCNc1nc(N2CCN(C(=O)C([C@@H](C)CC)n3cc(C(N)CO)nn3)CC2)nc(N2CCN(C(=O)[C@H](CCC(=O)O)n3cc(C(N)CC(C)C)nn3)CC2)n1 (some centres undefined) 2.95%, O=C(N=C1c2ccccc2CN1c1ccc(F)c(F)c1)c1cccnc1 3.87%, Cc1ccc(C(=O)Nc2c(C)cc(-c3ccc(Cl)cc3)oc2=O)cc1 2.9%, CC1(CCc2ccccc2)NC(=S)N(c2ccccc2)N1 (centres undefined) 10.2%, CCCCC(=O)NNC(=S)NC(=O)c1ccc(C)cc1 59.8%, CCCCC(=O)Nc1cccc(NC(=O)c2cccc([N+](=O)[O-])c2)c1 5.17%, CCCC(=O)Nc1ccc(C(=O)NNC(=O)c2cccc([N+](=O)[O-])c2)cc1 4.12%, O=C(CNC(=S)NC(=O)c1cccc([N+](=O)[O-])c1)c1ccccc1 -0.71%, Cc1cccc(NC(=S)NNC(=O)c2cccc([N+](=O)[O-])c2)c1 3.9%, CCCCCC(=O)NNC(=S)NC(=O)c1ccccc1[N+](=O)[O-] 14.3%, CCCCCCCC(=O)NNC(=O)c1ccc([N+](=O)[O-])cc1 1.27%, CCCCC(=O)NNC(=S)NC(=O)c1ccc([N+](=O)[O-])cc1 44.2%
